# From PubChem BioAssay (Tox21)
# Records with an inconclusive call do not appear. Unmarked numbers belong to inactive results. The call rests on the fitted dose curve; in most records, active means well fitted cell-killing curve with a large enough effect in the repeat runs (not every such curve was filed as active); inconclusive means weak or mixed curves, or effect the other way; inactive means no such curve, though single readings can be large or run the other way. Non-standard residues stand in square brackets, D forms with d. Residues, ends and D or L forms follow the SMILES beside them. *: point of attachment. Sta = CC(C)C[C@H](N)[C@@H](O)CC(=O)O; Isovaleryl = CC(C)CC(=O)*
# Test: qHTS assay to identify small molecule antagonists of the farnesoid-X-receptor (FXR) signaling pathway - cell viability counter screen (AID 743221); further: nearly all actives have a fitted effect of over 50% in size
# Details: FXR-bla HEK293T viability, CellTiter-Glo luminescence, 16 h; series mostly up to 62.6 µM; activity change, negative = cytotoxicity: at the top concentration
# Description: National Center for Advancing Translational Sciences [NCATS]
# NIH Chemical Genomics Center [NCGC]
# U.S. Environmental Protection Agency [EPA]
# National Institutes of Environmental Health Sciences [NIEHS]
# National Toxicology Program [NTP]
# U.S. Food and Drug Administration [FDA]
# The farnesoid-X-receptor (FXR), a nuclear hormone receptor, is highly expressed in liver, intestine, kidney and adrenal cortex. Natural ligands of FXR are the bile acids (Cholic acid, Chenodeoxy cholic acid etc). FXR is an important regulator of diverse metabolic pathways, including the bile acid homeostasis, lipid and glucose metabolisms. FXR regulates the expression of target genes by binding either as a monomer or as a heterodimer with the retinoid X receptor (RXR). Numerous studies have reported that FXR exerts protective function during cholestasis, diabetes, liver regeneration, and cancer. To identify compounds that inhibit FXR signaling, GeneBLAzer FXR-UAS-bla HEK 293T cell line (Invitrogen, Carlsbad, CA) containing a beta-lactamase reporter gene under the control of a UAS response element was used to screen the Tox21 10K compound library. The cytotoxicity of the Tox21 compound library against the FXR-bla cell line was tested in parallel by measuring the cell viability using CellTiter-Glo assay in the same wells.
# Tox21 Assay Protocol Summary:
# FXR-bla cells were dispensed at 5000 cells/5uL/well in 1536-well black wall/clear bottom plates using a Multidrop Combi (Thermo Fisher Scientific, Waltham, MA) dispenser. After the assay plates were incubated at 37 C and 5% CO2 for 5 h, 23 nL of compounds dissolved in DMSO, positive controls or DMSO only was transferred to the assay plate by a Pintool station (Kalypsys, San Diego, CA), followed by addition of 1 uL Chenodeoxycholic acid (50 uM, final concentration in the wells). The assay plates were incubated at 37C for 16 h. After 1 uL of LiveBLAzerTM B/G FRET substrate was added using a Bioraptr Flying Reagent Dispenser (FRD) workstation (Beckman Coulter, Indianapolis, IN), the plates were incubated at room temperature for 2 h, and fluorescence intensity was measured by an Envision plate reader (PerkinElmer, Shelton, CT). For cell viability readout that measures cytotoxicity, 4uL/well of CellTiter-Glo reagent was added into the assay plates using a Bioraptr FRD. After 30 min incubation at room temperature, the luminescence intensity in the plates was measured using a ViewLux plate reader (PerkinElmer).
# On the % scale 0 is the no-effect control and ±100 the full control effect.
row,Compound,"activity change, negative = cytotoxicity"
1,CCOCCOCCOC(C)=O,7.74% [at 81.1 µM]
2,O=C(O)P(=O)(O)O,-2.57%
3,CCN1CCN(C(=O)N[C@@H](C(=O)N[C@@H]2C(=O)N3C(C(=O)O)=C(CSc4nnnn4C)CS[C@H]23)c2ccc(O)cc2)C(=O)C1=O,2.81%
4,C/C=C/C(=O)CCCC,-1.64%
5,CCCCCCC(=O)c1ccccc1,-0.891%
6,CC(=O)c1ccc2ccc3ccccc3c2c1,3.77%
7,Cc1ccc(S(=O)(=O)NC(=O)NN2CC3CCCC3C2)cc1 (stereo not given),6.56%
8,Cc1ccccc1C#N,0.747%
9,O=C(O)COc1ccc2ccccc2c1,-0.26%
10,CCCc1ccc(O)c(OC)c1,-17.1%
11,COC(=O)c1ccc(C(=O)O)cc1,2.57%
12,N=C(N)S(=O)O,12.9%
13,CC(C)CC(=O)N[C@H](C(=O)N[C@H](C(=O)N[C@@H](CC(C)C)[C@@H](O)CC(=O)N[C@@H](C)C(=O)N[C@@H](CC(C)C)[C@@H](O)CC(=O)O)C(C)C)C(C)C (Isovaleryl-VV[Sta]A[Sta]-OH),0.441%
14,Cc1ccccc1OCC(=O)O,-3.29%
15,C[C@H]1COc2c(C3(N)CC3)c(F)cc3c(=O)c(C(=O)O)cn1c23,5.85%
16,CCCCN1C(=O)c2ccccc2C1=O,-0.138% [at 81.1 µM]
17,Cc1cc(O)c(Cl)cc1C,5.62%
18,O=C1Nc2ccccc2C1=O,2.72%
19,CCCCOCCCC,10.7%
20,COC(=O)C(c1ccccc1Cl)N1CCc2sccc2C1 (stereo not given),-1.02%

row,Compound,"activity change, negative = cytotoxicity"
1,C=CCON/C(CCC)=C1\C(=O)CC(C)(C)C(C(=O)OC)=C1O,8.02%
2,O=Cc1ccc(C(=O)O)cc1,8.32% [at 81.1 µM]
3,CC(=O)Oc1ccc(C(C)=O)cc1,3.72% [at 81.1 µM]
4,CNCCc1ccccn1,4.29%
5,C=CCN(CC=C)CC=C,9.28%
6,Cc1ccc(Br)cc1,-0.297%
7,CC(=O)SC[C@@H](C)C(=O)N1CCC[C@H]1C(=O)N[C@@H](Cc1ccccc1)C(=O)O,16.5%
8,CC[C@@]1(c2ccccc2)NC(=O)N(C)C1=O,11.1%
9,O=C[C@@H](O)[C@H](O)[C@H](O)CO,6.36%
10,CO/N=C(\C(=O)O)c1csc(NC(=O)CCl)n1,12.8%
11,CCCCCCC(O)CO (stereo not given),16.6%
12,CCOC(=O)CN1CCCC1=O,-4.22%
13,Cc1cc(C)c(N)c(Cl)c1,-5.55%
14,N#Cc1cc(NC(=O)C(=O)O)c(Cl)c(NC(=O)C(=O)O)c1,6.32%
15,CCCCCCCCCCCCCCCCN(C)C,-0.818% [at 5.95 µM]
16,Cc1cc(=O)oc2cc(O[C@@H]3SC[C@@H](O)[C@H](O)[C@H]3O)ccc12,3.08%
17,CC(C)C[P+](C)(CC(C)C)CC(C)C,-2.87% [at 81.1 µM]
18,COc1ccc(Cl)cc1C,-1.72% [at 81.1 µM]
19,Cc1cc2c(cc1CC(=O)c1sccc1S(=O)(=O)Nc1onc(C)c1Cl)OCO2,1.12%
20,OCCC(F)(F)C(F)(F)C(F)(F)C(F)(F)C(F)(F)C(F)(F)F,6.27%
